The list is not random: actives were taken first. Their share in the collection is about 2.2%.
TWEAK Fn14 block: blocks TWEAK-Fn14 interaction in a reporter cell assay | TWEAK-stimulated Fn14 reporter cells, luciferase luminescence, 8 h | inhibition, % at 10 µM | actives 2% (n = 360,000) | AID 1159606; in the data active = inhibition above about 50%
TROY NFkB inh: TROY signaling inhibition. actives 0.98% (n = 360,000). Q293 LMP1-TROYcd NF-kB luciferase reporter, 4 h. inhibition, % at 10 µM. AID 1347056;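 active = compounds whose plate-normalised and pattern-corrected inhibition of the luciferase reporter signal at the single screening dose is 50% or more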
HSP90 inh: blocks HSP90-mediated luciferase refolding in reticulocyte lysate. inhibition, % at 5.6 µM. Rabbit reticulocyte lysate, luciferase refolding luminescence, 3 h. actives 0.91% (n = 290,000);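 active = inhibition above the screen-wide mean plus 3 SD, computed separately per campaign, cut at about 16% in these data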;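 note: 0% = DMSO wells and 100% = 60 µM geldanamycin wells; inhibitors lower the luminescence because luciferase stays unfolded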
LGR2 inh: inhibitors of bursicon-induced Drosophila LGR2 receptor cAMP signaling. HEK293 LGR2, CRE-luciferase, bursicon-stimulated, 4 h. inhibition, % at 9.99 µM. actives 0.35% (n = 380,000). AID 720647;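 active = drop in luminescence signal, shown as inhibition above about 50% in the replicate tests, limit read from the data, passing the limit was not always enough; inconclusive = probably only some replicates passing the limit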;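 note: agonist challenge used bursicon conditioned medium at about half maximal strength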
* = called active by the depositor; u = inconclusive; x = no result given.

SMILES	TWEAK Fn14 block	TROY NFkB inh	HSP90 inh	LGR2 inh
CCCNC(=O)N1CC2(CN(C(=O)COC)C2)c2c(n(C)c3cc(OC)ccc23)[C@H]1CO	x	x	x	0.6
CCOc1ccc(NC(=S)Nc2cccc3ccccc23)cc1	67.5*	30.6	14.2	-48.5
CO[C@@H]1CN(C)C(=O)c2ccc(NC(=O)Nc3ccc(Cl)cc3)cc2OC[C@H](C)N(C(=O)Nc2c(C)noc2C)C[C@H]1C	x	x	x	0.0
Cc1ccc(C#N)c(SCc2ccccc2F)n1	-44.5	-35.3	0.6	0.9
C[C@H]1CN([C@@H](C)CO)C(=O)c2cc(NC(=O)CCN3CCOCC3)ccc2O[C@@H]1CN(C)Cc1ccc(-c2ccccc2)cc1	x	x	x	-16.8
COc1ccc(NC(=O)c2oc3ccccc3c2NC(=O)c2ccco2)cc1	54.7*	7.3	-0.6	-7.1
Cc1cccc(OCC(=O)Nc2ccc3c(c2)OCCO3)c1	-3.8	-50.6	1.2	x
CSc1ccccc1NC(=O)c1ccc(CN2CCOCC2)cc1	-10.2	-19.4	3.3	-2.3
O=c1cnc2ccccc2n1Cc1ccc(Br)cc1	-15.8	-60.4	-0.5	-26.1
CN(c1ccccc1)S(=O)(=O)c1ccc(C(=O)NCCc2ccc(F)cc2)cc1	40.4	-3.5	2.1	20.3
O=C(CN1c2ccccc2Sc2ccccc21)NNC(=O)Nc1cccc(Cl)c1	39.8	52.6*	0.0	x
CC(=O)N1c2ccc(S(=O)(=O)NCC3CCC(C(=O)Nc4cccc(C)n4)CC3)cc2CC1C (stereo not drawn)	58.8*	22.1	-2.6	5.7
O=C(NC12CC3CC(CC(C3)C1)C2)c1ccc(-c2ccc(Cl)cc2)o1	35.8	53.6*	9.2	-46.4
COc1ccc(CC(=O)Nc2nc(-c3ccc(OC)c(OC)c3)cs2)cc1OC	46.3	42.3	-3.9	13.9
O=C(N/N=C/c1cn(-c2cccs2)nc1-c1ccccc1)c1ccccc1O	90.8*	61.9*	6.1	73.7*
C[C@@H]1CCCCO[C@@H](CN(C)S(=O)(=O)c2ccc(F)cc2)[C@H](C)CN([C@H](C)CO)C(=O)c2cc(NS(=O)(=O)c3cn(C)cn3)ccc2O1	x	x	x	-0.4
CC(C)NC(=O)N1[C@H](CO)[C@@H]2c3ccccc3N(C(=O)C3CC3)C[C@@H]21	x	x	x	14.1
O=C(O)CN1C(=O)/C(=C\c2ccccc2OCc2ccc(Cl)cc2Cl)SC1=S	97.5*	79.9*	4.6	-11.7
O=C(O)COc1ccc2nsnc2c1Cl	-3.2	18.0	-3.4	x
O=C(c1cccc(NS(=O)(=O)c2ccc(F)c(F)c2)c1)N1CCN(C(c2ccccc2)c2ccccc2)CC1	56.5*	11.2	-0.5	x
CN1[C@H](C(=O)NC2Cc3ccccc3C2)[C@@H](CO)[C@@H]2Cn3c(ccc(-c4cccnc4)c3=O)[C@@H]21	x	x	x	-5.6
CCc1noc(C)c1C(=O)OCC(=O)Nc1nc(-c2ccc(F)c(F)c2)cs1	8.1	53.5*	x	x
Cc1ccc(N(C)S(=O)(=O)c2cccc(C(=O)Nc3nc4ccccc4[nH]3)c2)cc1	54.2*	31.9	3.3	8.2
COc1ccccc1C=C1CCc2ccccc2C1=O	71.5*	26.8	x	24.2
CC(=O)Nc1ccc(N/C=C/C(=O)c2ccco2)cc1	-9.4	-9.1	-2.7	x
SMILES	TWEAK Fn14 block	TROY NFkB inh	HSP90 inh	LGR2 inh
CCc1cc2c(COC(=O)c3cc(S(=O)(=O)N4CCOCC4)ccc3F)cc(=O)oc2cc1O	9.4	44.6	x	59.3*
O=c1cc(-c2ccccc2Cl)oc2c([N+](=O)[O-])c(O)cc(O)c12	96.2*	51.5*	-3.9	69.8*
Cc1cc(-c2ccccc2)n(-c2cc(N/N=C/c3ccccc3O)ncn2)n1	68.7*	41.8	1.7	12.8
C=C1CC2(CC(c3ccccc3)OC(c3ccccc3)C2)OC1=O (stereo not drawn)	86.8*	22.5	x	-8.9
COc1ccccc1C(=O)Nc1ccc2c(c1)OC[C@H](C)N(C)C[C@H](C)[C@@H](OC)CN(C)C2=O	x	x	x	-2.5
CCOC(=O)c1c(C)[nH]c(C)c1C(=O)CSc1nc2ccccc2n1CC	2.4	8.6	2.3	7.9
CCCCn1c(NS(=O)(=O)c2ccccc2)c(S(=O)(=O)c2ccc(C)cc2)c2nc3ccccc3nc21	31.5	69.7*	16.2*	x
COc1ccc(S(=O)(=O)Nc2ccc3c(c2)CC(=O)N([C@@H](C)CO)C[C@@H](C)[C@@H](CN(C)S(=O)(=O)c2ccc(OC)cc2)O3)cc1	x	x	x	2.4
O=C(Nc1ccc2c(c1)OCCO2)C1CCCN(S(=O)(=O)Cc2ccccc2)C1 (stereo not drawn)	54.2*	24.0	2.2	x
Cc1ccc(S(=O)(=O)CCc2nnc(NC(=O)c3cnccn3)s2)cc1	-5.7	-19.3	5.7	x
COc1ccc(C)cc1S(=O)(=O)Nc1ccc2c(c1)OCCO2	2.1	-1.0	3.0	-0.9
COc1cccc(S(=O)(=O)N[C@H]2CC[C@H](CC(=O)NC3CCC3)O[C@@H]2CO)c1	x	x	x	-3.5
